Calls of active or inactive are those of the source.

The nature of test [1]: E. coli DRC41 culture turbidity changes, primary screen, E. coli filamentation inducer project, strain DRC41, OD650, 48 h (AID 1152).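 Further: E. coli MC1000 strain DRC41 lacking acrAB efflux pump and sulA.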 The settings on record: E. coli DRC41 (acrAB sulA), higher = more signal, called active from +8 up or from −8 down.
Test [2] can be described thus: small-molecule binders of probe aLefty1, primary screen, biochemical, small-molecule microarray, 635/667 nm fluorescence (AID 1153).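 Further: score merges spot fluorescence with signal-to-noise ratio from the scanned slide images.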 Particulars: higher = more signal.
A short description of test [3]: PSAC antagonists in infected red cells, primary screen, cell-based, P. falciparum Indochina, OD700, 1 h (AID 1154). The settings on record: P. falciparum Indochina infected RBC osmotic lysis, higher = more signal, called active from +8 up or from −8 down.
A short description of test [4]: PSAC antagonists in infected red cells, primary screen, cell-based, P. falciparum Indochina, OD700, 2 h (AID 1155).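 Further: lysis reports solute entry through the parasite surface anion channel PSAC; channel blockers reduce lysis of infected cells.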 Particulars: P. falciparum Indochina infected erythrocytes, osmotic lysis OD700; higher = more signal, called active from +8 up or from −8 down.
Test [5] in a line: osmotic lysis modulators in infected erythrocytes, primary screen, PSAC antagonist project, cell-based, P. falciparum Indochina, OD700, 3 h (AID 1156). The settings on record: higher = more signal, called active from +8 up or from −8 down.
Test [6] can be described thus: PSAC antagonists in infected red cells, primary screen, cell-based, P. falciparum Indochina, OD700, 18 h (AID 1157). The settings on record: P. falciparum Indochina infected erythrocytes, osmotic lysis OD700, 18 h; higher = more signal, called active from +8 up or from −8 down.
Test [7] in a line: modulators of S6 phosphorylation in cells, primary screen, cell-based, A549, cytoblot, luminescence, serum-stimulated (AID 1158).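 Further: serum-stimulated A549 lung adenocarcinoma cells; signal is phosphorylated S6 detected by cytoblot immunostaining with HRP secondary.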 The settings on record: A549 phospho-S6 cytoblot, 5 h, higher = more signal.
Test [8] deals with NADPH oxidase 2 (Homo sapiens) (UniProt P04839). In words: NOX2-dependent H2O2 signal modulators, primary screen, NOX inhibitor project, cell-based, HEK293-NOX2, PMA-stimulated, Amplex Red fluorescence (AID 1159). Further: test concentration not given here. Particulars: 45 min, higher = more signal, called active from +8 up or from −8 down.
Test [9] concerns the target NADPH oxidase 4 (Homo sapiens) (UniProt Q9NPH5). In words: NOX4-dependent H2O2 signal modulators, primary screen, NOX inhibitor project, cell-based, HEK293-NOX4, tetracycline-induced, Amplex Red fluorescence (AID 1160). The settings on record: 45 min, higher = more signal, called active from +8 up or from −8 down.
Test [10] deals with NADPH oxidase 5 (Homo sapiens) (UniProt Q96PH1). The test is described as follows: NOX5-dependent H2O2 signal modulators, primary screen, NOX inhibitor project, cell-based, HEK293-NOX5, Amplex Red fluorescence (AID 1161). Particulars: HEK293-NOX5, ionomycin, 45 min, higher = more signal.
Sequence of NADPH oxidase 5 (Homo sapiens) (Q96PH1 whole entry, looked up): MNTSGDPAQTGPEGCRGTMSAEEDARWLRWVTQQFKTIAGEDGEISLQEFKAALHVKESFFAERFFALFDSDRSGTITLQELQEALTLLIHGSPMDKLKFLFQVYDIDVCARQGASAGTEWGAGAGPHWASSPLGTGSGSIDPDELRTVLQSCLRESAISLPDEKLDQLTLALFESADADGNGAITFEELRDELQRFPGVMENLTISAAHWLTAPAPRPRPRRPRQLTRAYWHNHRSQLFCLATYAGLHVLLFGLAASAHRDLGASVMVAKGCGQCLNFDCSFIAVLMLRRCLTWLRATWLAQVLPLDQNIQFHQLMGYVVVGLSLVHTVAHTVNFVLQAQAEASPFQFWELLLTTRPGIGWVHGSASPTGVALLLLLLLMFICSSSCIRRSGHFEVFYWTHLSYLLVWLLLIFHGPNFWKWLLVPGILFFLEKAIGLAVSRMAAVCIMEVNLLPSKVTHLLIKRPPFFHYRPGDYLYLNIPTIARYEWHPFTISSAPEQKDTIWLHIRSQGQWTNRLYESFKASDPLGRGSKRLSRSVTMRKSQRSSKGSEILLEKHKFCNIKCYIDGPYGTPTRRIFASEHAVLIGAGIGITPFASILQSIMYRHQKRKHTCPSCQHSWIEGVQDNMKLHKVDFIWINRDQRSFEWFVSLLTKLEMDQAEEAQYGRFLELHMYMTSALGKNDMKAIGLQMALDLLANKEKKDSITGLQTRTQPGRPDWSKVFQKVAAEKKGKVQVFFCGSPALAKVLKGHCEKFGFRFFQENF

Sequence of NADPH oxidase 2 (Homo sapiens) (P04839 whole entry, looked up): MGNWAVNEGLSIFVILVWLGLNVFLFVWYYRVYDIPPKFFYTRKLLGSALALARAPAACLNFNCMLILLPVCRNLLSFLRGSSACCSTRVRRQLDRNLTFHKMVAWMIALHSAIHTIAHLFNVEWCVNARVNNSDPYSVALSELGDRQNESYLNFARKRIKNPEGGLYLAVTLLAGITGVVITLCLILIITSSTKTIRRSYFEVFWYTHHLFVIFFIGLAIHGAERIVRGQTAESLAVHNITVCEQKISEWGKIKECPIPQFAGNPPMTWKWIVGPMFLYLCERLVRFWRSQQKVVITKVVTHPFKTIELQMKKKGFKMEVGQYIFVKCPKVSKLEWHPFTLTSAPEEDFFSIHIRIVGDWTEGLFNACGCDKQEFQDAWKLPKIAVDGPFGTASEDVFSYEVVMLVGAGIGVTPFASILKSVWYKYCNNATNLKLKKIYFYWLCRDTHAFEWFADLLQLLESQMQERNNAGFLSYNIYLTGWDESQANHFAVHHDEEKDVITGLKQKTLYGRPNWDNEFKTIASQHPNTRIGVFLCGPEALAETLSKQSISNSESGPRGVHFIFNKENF
Sequence of NADPH oxidase 4 (Homo sapiens) (Q9NPH5 whole entry, looked up): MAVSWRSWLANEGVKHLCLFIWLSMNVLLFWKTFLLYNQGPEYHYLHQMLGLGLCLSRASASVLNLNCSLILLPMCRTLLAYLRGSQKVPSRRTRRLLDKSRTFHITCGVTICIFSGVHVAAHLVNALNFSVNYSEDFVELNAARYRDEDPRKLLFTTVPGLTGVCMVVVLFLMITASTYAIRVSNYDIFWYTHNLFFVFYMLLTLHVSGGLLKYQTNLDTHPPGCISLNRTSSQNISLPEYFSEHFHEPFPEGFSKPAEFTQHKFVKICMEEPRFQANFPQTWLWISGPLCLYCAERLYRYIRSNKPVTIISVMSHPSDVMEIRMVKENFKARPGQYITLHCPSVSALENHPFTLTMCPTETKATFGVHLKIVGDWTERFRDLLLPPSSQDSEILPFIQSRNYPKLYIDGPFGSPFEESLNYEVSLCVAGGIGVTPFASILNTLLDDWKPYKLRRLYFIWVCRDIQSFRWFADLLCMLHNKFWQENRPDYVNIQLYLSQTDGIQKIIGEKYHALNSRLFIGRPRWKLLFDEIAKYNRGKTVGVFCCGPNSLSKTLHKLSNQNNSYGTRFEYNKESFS

For the compound `CC(C)N1C(=O)c2ccccc2[C@](C)(C(=O)O)[C@@H]1c1ccc(CO)cc1`, the z-score in test [1] is -0.308 (inactive); in test [3], 0.268 (inactive); in test [4], -0.103 (inactive); in test [5] it was 0.209 (inactive); in test [6], 0.352 (inactive); in test [7], 0.256. Moreover, the z-score was 0.229 (inactive) in test [8], -0.166 (inactive) in [9] and -1.27 in test [10]. For the same compound, in test [2], the composite z-score came out at 0.0451.

In the case of `Cc1ccc(F)cc1S(=O)(=O)N[C@@H]1CCN(C(=O)c2ccc(OC(C)C)cc2)C1`, the z-score in test [1] was 0.295 (inactive); in [3], 2.54 (inactive); in test [4], 1.02 (inactive); in [5], 0.79 (inactive); in test [6], 0.427 (inactive); in [7], -0.102. Also, the z-score in test [8] was -0.471 (inactive); in [9] it was -0.0285 (inactive); in test [10], -0.257. Also, the composite z-score in test [2] was -0.0973.

Take `C=CC[C@]1(C(=O)NCC(O)CO)N=C(c2ccc(OCCCO)cc2)O[C@H]1c1ccccc1N=[N+]=[N-]` (stereo not given in full): the z-score was 0.33 (inactive) in [1]; 34.3 (active) in test [3]; 30.5 (active) in test [4]; 2 (inactive) in test [5]; 7.28 (inactive) in test [6]; -0.33 in [7]. For the same compound, the results for the z-score in test [8], in [9] and in test [10] were -0.357 (inactive), 1.74 (inactive) and 0.781, respectively. For the same compound, the composite z-score in [2] turned out to be 0.658.

As to `COC(=O)C(CC#Cc1ccc2c(c1)[C@]1(C(=O)N2)[C@H](C(=O)N2CCc3cc(OC)c(OC)cc3C2)[C@H]2C(=O)O[C@H](c3ccccc3)[C@H](c3ccccc3)N2[C@@H]1c1ccc(O)cc1)C(=O)OC`, the z-score was 1.58 (inactive) in [1]; 6.21 (inactive) in test [3]; 1.93 (inactive) in test [4]; 1.93 (inactive) in test [5]; 0.958 (inactive) in test [6]; 0.125 in test [7]. For the same compound, the z-score in test [8] is -0.0647 (inactive); in test [9] it was -1.83 (inactive); in [10] it was 0.121. In test [2], the composite z-score is -0.321.

Consider `C=C(/C(=C/C[C@@H](OC(=O)c1ccncc1)c1cccc(OCCO)c1)c1cc(C(=O)OC)ccc1OC)C(C)C`, for which the z-score was 0.987 (inactive) in test [1]; 15 (active) in test [3]; 3.01 (inactive) in test [4]; 2.43 (inactive) in test [5]; 1.04 (inactive) in test [6]; 0.421 in [7]. The z-score in test [8] is 2.05 (inactive); in test [9], 1.09 (inactive); in test [10], -0.951. This compound yielded a composite z-score in [2] of 0.649.

On to `CC1=C2[C@@H](CCc3ccccc3)OB(O)C[C@@H]2[C@@H]2C(=O)C=CC(=O)[C@@H]2C1`, for which the z-score was -0.23 (inactive) in [1]; 2.27 (inactive) in test [3]; 0.229 (inactive) in test [4]; 0.236 (inactive) in test [5]; 0.182 (inactive) in [6]; 0.166 in test [7]. Also, the z-score in test [8] is -0.128 (inactive); in test [9] it was -2 (inactive); in [10] it was -3.15. This compound also had a composite z-score in test [2] of 0.0402.

On to `CCOC(=O)C1=CCC(c2cccc(Cl)c2)O1` (stereo not given), for which the z-score in test [1] is -0.504 (inactive); in [3], 14.9 (active); in [4], 1.02 (inactive); in test [5] it was 0.75 (inactive); in [6], -0.244 (inactive); in test [7] it was 1.61. In addition, the z-score in [8] is -4.41 (inactive); in test [9], -1.37 (inactive); in test [10], -3.51. The same compound displayed a composite z-score in test [2] of 0.152.

Regarding `O=C(NCc1ccccc1)[C@]1(Cc2ccccc2)N=C(c2ccc(OCCCO)cc2)O[C@@H]1c1ccccc1`, the z-score in [1] was -2.04 (inactive); in [3], 30.1 (active); in test [4] it was 22.5 (active); in test [5], 0.578 (inactive); in [6], 2.53 (inactive); in test [7], -0.397. Moreover, the z-score in [8] was 0.158 (inactive); in test [9], -0.503 (inactive); in test [10] it was -0.855. In addition, the composite z-score in test [2] is -0.225.

Turning to `CO[C@H]1O[C@H](CO)[C@@H](OC(=O)c2ccc(Br)cc2)[C@@H]2OC(=O)[C@H](Cc3cccc(Br)c3)C/C=C/C[C@@H](Cc3cccc(Br)c3)C(=O)O[C@@H]12`, the z-score was -0.681 (inactive) in test [1]; 1.56 (inactive) in test [3]; 0.624 (inactive) in test [4]; -0.778 (inactive) in test [5]; 0.484 (inactive) in [6]; -0.0043 in test [7]. In addition, the z-score in [8] is -0.129 (inactive); in test [9], 0.211 (inactive); in [10], 0.875. In test [2], this compound came in with a composite z-score of 0.415.

As to `COc1ccccc1CN1C(=O)c2ccccc2[C@](Cc2ccccc2I)(C(=O)NCCN2CCOCC2)[C@@H]1c1ccc(CO)cc1`, the z-score was 0.117 (inactive) in [1]; 9.62 (active) in [3]; 0.349 (inactive) in test [4]; -0.113 (inactive) in [5]; -0.385 (inactive) in test [6]; 1.39 in [7]. The z-score was -1.81 (inactive) in test [8], 0.454 (inactive) in test [9] and -0.824 in test [10]. In test [2], this compound yielded a composite z-score of -0.181.

Take `CC(C)c1ccc(NN2C(C(O)c3ccccn3)C=CC3C(=O)N(c4ccccc4)C(=O)C32)cc1` (stereo not given): the z-score in test [1] is -0.701 (inactive); in [3], 7.66 (inactive); in test [4], 1.4 (inactive); in test [5], 2.42 (inactive); in [6], 1.64 (inactive); in [7], -0.336. For the same compound, the figures for the z-score in test [8], in test [9] and in [10] were -1.2 (inactive), -3.57 (inactive) and -3.05, respectively. For the same compound, the composite z-score in [2] worked out at 0.595.
